Experimental data published in PubChem BioAssay.
Where “and” joins values, the source holds several entries; their conditions need not be identical. Identical values can stand only once. Calls of active or inactive are those of the source.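 Rule for the calls, unless noted: active = compounds whose cell count with miR-34 switched on is under 0.7 times the count with it off; inactive = the rest.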

Assays:
[1] = viability loss with induced miR-34 in A549 – imaging, A549 dox-inducible miR-34, nuclei and caspase counts, primary screen (AID 1347080); settings: A549 miR-34 inducible, Hoechst nuclei count, 48 h; note: test concentration not given here
[2] = galactose survival enhancers in mitochondrial complex I cybrids – cell-based, galactose medium, ATP luminescence, primary screen (AID 1645843;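 active = z-score of at least 1.8 in each of two replicates, scored against plate mean and spread of sample wells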;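 note: positive z means more ATP and so rescue of galactose-driven cybrid death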); settings: complex I mutant cybrid cells, 72 h, stronger effect = higher value
[3] = stronger effect = lower value, cell number ratio, induced over uninduced
[4] = measured here: relative caspase fold change +Dox/-Dox
[5] = measured here: total cells with miR-34 induction, stronger effect = lower value
[6] = measured here: total cells without miR-34 induction

Row | SMILES | fold change [1, 3] | fold change [1, 4] | cell count [1, 5] | cell count [1, 6] | z-score [2]
1 | C#C[C@]1(O)CCC2C3CCC4=CC(=O)CCC4C3CC[C@@]21CC (stereo not given in full) | 0.905 (inactive) | 1.25 | 8490 | 9390 | 0.65 (inactive)
2 | O=C1C2CCCCC2C(=O)N1CCCCN1CCN(c2nsc3ccccc23)CC1 (stereo not given) | 0.926 (inactive) | 1.74 | 7810 | 8440 | -1.79 (inactive)
3 | C=C1C(=CC=C2CCC[C@@]3(C)C2CCC3C(C)C=CC(O)C2CC2)CC(O)CC1O (stereo not given in full) | 1.02 (inactive) | 1.9 | 9990 | 9800 | -1.44 (inactive)
4 | C=CC1=C(C(=O)O)N2C(=O)C(NC(=O)C(=NO)c3csc(N)n3)C2SC1 (stereo not given) | 0.914 (inactive) | 1.91 | 9440 | 10300 | 0.13 (inactive)
5 | CC1COc2c(C3(N)CC3)c(F)cc3c(=O)c(C(=O)O)cn1c23 (stereo not given) | 0.951 (inactive) | 1.6 | 9830 | 10300 | 0.395 (inactive)
6 | CC(=O)[C@@]1(O)CCC2C3CC(C)C4=CC(=O)CC[C@]4(C)C3CC[C@@]21C (stereo not given in full) | 0.817 (inactive) | 0.742 | 7720 | 9450 | -0.04 (inactive)
7 | CC1CNc2c(cccc2S(=O)(=O)NC(CCCN=C(N)N)C(=O)N2CCC(C)CC2C(=O)O)C1 (stereo not given) | 0.968 (inactive) | 1.83 | 10100 | 10500 | 0.935 (inactive)
8 | COc1cccc2c1C(=O)c1c(O)c3c(c(O)c1C2=O)C[C@@](O)(C(=O)CO)CC3OC1CC(N)C(O)C(C)O1 (stereo not given in full) | 0.969 (inactive) and 1 (inactive) | 0.932 and 0.974 | 1960 and 2320 | 2030 and 2320 | -1.87 (inactive) and -1.86 (inactive)
9 | CCC1OC(=O)C(C)C(=O)C(C)C(OC2OC(C)CC(N(C)C)C2O)[C@](C)(OC)CC(C)C(=O)C(C)C2N(CCCCn3cnc(-c4cccnc4)c3)C(=O)O[C@]12C (stereo not given in full) | 0.904 (inactive) | 0.557 | 7630 | 8440 | 0 (inactive)
10 | CC1CC2C3CCC4=CC(=O)C=C[C@]4(C)[C@@]3(F)C(O)C[C@]2(C)C1C(=O)CO (stereo not given in full) | 0.805 (inactive) | 1.08 | 6880 | 8550 | 1.76 (inactive)
11 | CC=CC(=O)N(CC)c1ccccc1C | 0.962 (inactive) | 1.8 | 9730 | 10100 | 0.595 (inactive)
12 | CN1C2CC(OC(=O)C(CO)c3ccccc3)CC1C1OC12 (stereo not given) | 0.901 (inactive) | 2.66 | 9400 | 10400 | 0.87 (inactive)
13 | CC(C)(C)NC(=O)C1CC2CCCCC2CN1CC(O)C(Cc1ccccc1)NC(=O)C(CC(N)=O)NC(=O)c1ccc2ccccc2n1 (stereo not given) | 1.12 (inactive) | 1.27 | 4860 | 4350 | -1.52 (inactive)
14 | CCOC(=O)O[C@]1(C(=O)OCCl)CCC2C3CCC4=CC(=O)C=C[C@]4(C)C3C(O)C[C@@]21C (stereo not given in full) | 0.961 (inactive) | 1.35 | 6110 | 6360 | 0.71 (inactive)
15 | CC1CN(CCCn2c3ccccc3c3ccccc32)CC(C)N1 (stereo not given) | 0.806 (inactive) | 1.22 | 6730 | 8340 | -1.61 (inactive)
